# According to US20220289795, “EFFICIENT METHOD FOR PREPARING PPR PROTEIN AND USE OF THE SAME” (EditForce, Inc., published 2022):
# Target: T1, NL_v2_PPR11 (Artificial Sequence)
# T1 chain: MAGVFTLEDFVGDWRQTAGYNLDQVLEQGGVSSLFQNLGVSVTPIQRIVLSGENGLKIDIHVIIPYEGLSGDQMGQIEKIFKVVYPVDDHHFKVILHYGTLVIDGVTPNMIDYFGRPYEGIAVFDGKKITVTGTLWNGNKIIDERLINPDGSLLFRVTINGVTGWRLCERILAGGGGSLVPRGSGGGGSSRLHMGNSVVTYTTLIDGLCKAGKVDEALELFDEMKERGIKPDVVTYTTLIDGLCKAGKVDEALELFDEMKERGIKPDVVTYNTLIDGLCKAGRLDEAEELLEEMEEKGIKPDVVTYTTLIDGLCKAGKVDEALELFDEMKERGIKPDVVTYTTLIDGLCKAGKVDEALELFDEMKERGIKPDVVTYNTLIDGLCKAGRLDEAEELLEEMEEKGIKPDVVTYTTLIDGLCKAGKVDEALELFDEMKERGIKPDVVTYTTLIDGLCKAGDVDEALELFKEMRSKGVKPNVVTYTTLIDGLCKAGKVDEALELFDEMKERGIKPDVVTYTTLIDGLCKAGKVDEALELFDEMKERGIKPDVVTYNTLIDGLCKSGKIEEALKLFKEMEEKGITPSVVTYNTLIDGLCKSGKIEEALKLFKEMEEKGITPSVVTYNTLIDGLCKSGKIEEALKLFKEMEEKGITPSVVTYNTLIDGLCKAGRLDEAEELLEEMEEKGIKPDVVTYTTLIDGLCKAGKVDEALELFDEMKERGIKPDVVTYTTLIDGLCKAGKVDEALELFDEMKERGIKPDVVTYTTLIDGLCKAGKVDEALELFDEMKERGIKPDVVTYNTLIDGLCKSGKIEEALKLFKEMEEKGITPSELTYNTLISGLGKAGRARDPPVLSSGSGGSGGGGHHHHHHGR
# Assay: RPB-ELISA
# Conditions: tags: N-terminal luciferase, C-terminal 6xHis; label: 5'-biotin; ssRNA
# Method: RNA probes consisting of a designed 30-base sequence containing 18 bases of the target sequence and modified by biotinylation at the 5′ end (RNA_1, RNA_2, RNA_3, RNA_4, and RNA_5, SEQ ID NOS: 61 to 65) were synthesized (Grainer). To a streptavidin-coated plate (Thermo fisher), the 5′-end biotinylated RNA probes were added, reaction was allowed at room temperature for 30 minutes, and the plate was washed with a lysis buffer (20 mM Tris-HCl, pH 7.6, 150 mM NaCl, 5 mM MgCl₂, 0.5% NP-40, 1 mM DTT, 0.1% BSA). For background measurement, wells to which RNA was not added, but 100 μL of the lysis buffer, 1 μL of 100 mM DTT, and 1 μL of 40 unit/4 RNase inhibitor (Takara, 2313A) were added were also prepared. Then, 200 μL of a blocking buffer (20 mM Tris-HCl, pH 7.6, 150 mM NaCl, 5 mM MgCl₂, 0.5% NP-40, 1 mM DTT, 1% BSA) was added, and the plate surface was blocked at room temperature for 30 minutes. Then, 100 μL of E. coli lysate containing luciferase-fused PPR protein having a luminescence level of 1.5×10⁸ LU/μL was added to each well, and the binding reaction was allowed at room temperature for 30 minutes. The well was washed 5 times with 200 μL of a washing buffer (20 mM Tris-HCl, pH 7.6, 150 mM NaCl, 5 mM MgCl₂, 0.5% NP-40, 1 mM DTT). […] The background (luminescence signal value obtained with adding the PPR protein and without adding RNA) was subtracted from the luminescences of the samples to which a solution containing each RNA and PPR protein was added, and the obtained values were used as the binding powers between the PPR protein and RNA.
# By using the v2 motif, PPR proteins for 23 kinds of target sequences (T_1 to T_3, and T_5 to T_24, SEQ ID NOS: […]) were prepared (NL_v2_PPR1 to 3, and NL_v2_PPR5 to 24, SEQ ID NOS: 56 to 58 and 70 to 88), and RPB-ELISA was used to analyze bindings of all the combinations. The experimental method was the same as that used in Example 3.
row,Sequence,binding signal [log2 luminescence]
1,GGUUAGAGAUACAGUGUG,20.4
